Assay results: article PMC5540273 (PLoS ONE, 2017)

Legend:
Conditions in all cases: concentration: 1 μM, replicates: in singlicate; n = 1
MEK2 = system: T1, MEK2
T1 construct: gene MAP2K2

MEK3 = system: T2, MEK3
T2 construct: gene MAP2K3

MEK4 = system: T3, MEK4
T3 construct: gene MAP2K4

MEK5 = system: T4, MEK5
T4 construct: gene MAP2K5

MEK6 = system: T5, MEK6
T5 construct: gene MAP2K6

MELK = system: MELK
MERTK = system: MERTK
MET = system: MET
MINK = system: T6, MINK
T6 construct: gene MINK1

MKK7 = system: MKK7
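Also: KINOMEscan kinase panel screen.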

Structure (SMILES) | %Inh (MEK2) [%] | %Inh (MEK3) [%] | %Inh (MEK4) [%] | %Inh (MEK5) [%] | %Inh (MEK6) [%] | %Inh (MELK) [%] | %Inh (MERTK) [%] | %Inh (MET) [%] | %Inh (MINK) [%] | %Inh (MKK7) [%]
Cc1cccc(-c2cc(Nc3ccncc3)c3ccccc3n2)n1 [GSK223675] | 0 | 0 | 0 | 0 | 0 | 0 | 4 | 0 | 10 | 5
Fc1cc(Cl)ccc1Nc1ccnc2cc(-c3ccc(CN4CCCCC4)o3)ccc12 [GW560116] | 100 | 0 | 32 | 83 | 2 | 9 | 0 | 0 | 19 | 0
CC(=O)Nc1nc2cnc(Nc3cc(NC(=O)c4cccc(CCC#N)c4)ccc3C)nc2s1 | 0 | 3 | 25 | 2 | 12 | 0 | 12 | 7 | 4 | 0
Cc1cc(NCC(c2ccccc2)c2ccccc2)nc(NCc2ccc(C(F)(F)F)cc2)n1 [GW497681] | 0 | 0 | 10 | 1 | 0 | 0 | 7 | 13 | 0 | 0
Cc1csc(-c2nc(Nc3ccncc3)c3ccccc3n2)n1 [GW869640] | 17 | 38 | 29 | 47 | 0 | 24 | 0 | 30 | 55 | 10
O=S(=O)(c1ccc(-c2ccnc3[nH]ccc23)cc1)N1CCCC1 [GSK846226] | 22 | 0 | 18 | 14 | 21 | 7 | 16 | 0 | 0 | 0
Fc1cccc(COc2nnc(-c3ccc4c(c3)CCO4)o2)c1 | 4 | 0 | 0 | 9 | 0 | 19 | 0 | 0 | 1 | 13
O=C(O)COc1ncnc2cc(-c3ccc4[nH]ncc4c3)sc12 | 7 | 17 | 37 | 38 | 0 | 21 | 0 | 1 | 12 | 0
CS(=O)(=O)c1ccc(-c2nc3n(c2-c2ccncc2)CCC3)cc1 [SKF-105942] | 0 | 0 | 8 | 15 | 0 | 0 | 24 | 0 | 1 | 0
O=C1NC(=O)C(N2CCc3ccccc32)=C1c1ccccc1Cl [SB-373598] | 0 | 0 | 9 | 8 | 0 | 12 | 27 | 17 | 4 | 20
COc1cc2ncnc(Nc3ccc4nc(-c5ccccc5)[nH]c4c3)c2cc1OC.Cl [GW282450] | 0 | 3 | 21 | 90 | 0 | 7 | 0 | 0 | 1 | 0
O=C(Nc1n[nH]c2nc(-c3nccs3)c(Br)cc12)C1CCCC1 [SB-742609] | 0 | 0 | 30 | 39 | 0 | 0 | 44 | 5 | 0 | 0
CCn1c(-c2ccccn2)nc2cnccc21 [SB-736398] | 0 | 0 | 19 | 12 | 100 | 22 | 0 | 15 | 0 | 0
COc1ccc2nc(-c3cccc(C)n3)nc(Nc3ccncc3)c2c1 [GSK204919] | 0 | 0 | 17 | 1 | 0 | 0 | 15 | 15 | 30 | 0
Fc1cc(Cl)ccc1Nc1ccnc2cc(I)ccc12 [GW551191] | 0 | 0 | 46 | 75 | 0 | 16 | 30 | 8 | 51 | 0
COC(=O)c1c(-c2ccccc2)c2cc(C(=O)O)ccc2c(=O)n1Cc1ccccc1 | 10 | 7 | 0 | 4 | 0 | 0 | 0 | 0 | 0 | 0
Nc1ncnc2[nH]c(-c3ccccc3)nc12 [AH5015] | 0 | 1 | 13 | 50 | 0 | 0 | 0 | 0 | 4 | 0
Cc1c(Cn2ccn3c(=O)cc(N4CCOCC4)nc23)cccc1C(F)(F)F [GSK2289044] | 0 | 17 | 9 | 0 | 0 | 21 | 15 | 0 | 1 | 16
